# Experimental data as given in the supplement of paper PMC12645437, “Orthogonal IMiD-Degron Pairs Induce Selective Protein Degradation in Cells” (ACS Chemical Biology, 2025).
# The full ranking holds about 8,300 sequences; the median of “log2 fold change of degron read counts, EGFP-low vs EGFP+ sorted cells (limma voom), compound-induced degradation” is about -1.1, and the highest 2% start at about 3.2. The list comes from a sample in which the highest values are over-represented; it also holds similar and randomly drawn sequences.
# Molecular target: T1, CRBN, Q96SW2
# T1 chain: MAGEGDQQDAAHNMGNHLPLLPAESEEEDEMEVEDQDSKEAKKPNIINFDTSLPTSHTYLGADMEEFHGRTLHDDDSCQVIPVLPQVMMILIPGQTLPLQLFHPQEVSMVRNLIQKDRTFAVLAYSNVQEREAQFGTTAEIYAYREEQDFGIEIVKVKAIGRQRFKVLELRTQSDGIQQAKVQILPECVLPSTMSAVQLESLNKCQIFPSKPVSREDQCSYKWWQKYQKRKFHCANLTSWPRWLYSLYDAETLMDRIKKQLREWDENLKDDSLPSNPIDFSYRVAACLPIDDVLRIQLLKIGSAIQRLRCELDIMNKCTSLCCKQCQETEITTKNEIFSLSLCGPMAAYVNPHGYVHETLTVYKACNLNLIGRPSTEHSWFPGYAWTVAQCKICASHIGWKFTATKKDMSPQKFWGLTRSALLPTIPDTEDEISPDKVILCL
# Assay: log2 fold change of degron read counts, EGFP-low vs EGFP+ sorted cells (limma voom), compound-induced degradation; higher = more compound-induced degradation of the degron-EGFP fusion; degrons are variants of IKZF1/3 zinc finger 2; compound dose not given here
# Details: Jurkat, 18 h
# [1] = compound: compound 19 (5-tert-butyl-thalidomide)
# [2] = compound: compound 22 (5-morpholino-thalidomide)
# [3] = compound: compound 33 (diphenyl IMiD analogue)
# 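Further: pooled lentiviral library of zinc finger degron-EGFP fusions in mCherry-positive Jurkat cells, FACS-sorted after compound exposure, with degron abundance counted by next-generation sequencing.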
sequence,measurement,setting,value
"FNCEICGASFTQKGNLLRHIKL [46F_47N_49E_50I_52G_53A_54S_55F_67L_, Q9UKT9]",log2 fold change of degron read counts,[1],3.43
same,log2 fold change of degron read counts,[2],1.63
same,log2 fold change of degron read counts,[3],0.778
same,log2 fold change of degron read counts,compound: thalidomide,0.457
"FFCEICGASFTQKGNLLRHIKL [46F_47F_49E_50I_52G_53A_54S_55F_67L_, Q9UKT9]",log2 fold change of degron read counts,[1],3.6
same,log2 fold change of degron read counts,[2],3.72
same,log2 fold change of degron read counts,[3],2.31
same,log2 fold change of degron read counts,compound: thalidomide,1.63
"FRCEICGASFTQKGNLLRHIKL [46F_47R_49E_50I_52G_53A_54S_55F_67L_, Q9UKT9]",log2 fold change of degron read counts,[1],2.38
same,log2 fold change of degron read counts,[2],1.52
same,log2 fold change of degron read counts,[3],2.01
same,log2 fold change of degron read counts,compound: thalidomide,2.12
"FECEICGASFTQKGNLLRHIKL [46F_47E_49E_50I_52G_53A_54S_55F_67L_, Q9UKT9]",log2 fold change of degron read counts,[1],2.12
same,log2 fold change of degron read counts,[2],-0.516
same,log2 fold change of degron read counts,[3],1.74
same,log2 fold change of degron read counts,compound: thalidomide,2.43
"FACEICGASFTQKGNLLRHIKL [46F_47A_49E_50I_52G_53A_54S_55F_67L_, Q9UKT9]",log2 fold change of degron read counts,[1],3.67
same,log2 fold change of degron read counts,[2],2.8
same,log2 fold change of degron read counts,[3],0.948
same,log2 fold change of degron read counts,compound: thalidomide,1.06
"FTCEICGASFTQKGNLLRHIKL [46F_47T_49E_50I_52G_53A_54S_55F_67L_, Q9UKT9]",log2 fold change of degron read counts,[1],2.27
same,log2 fold change of degron read counts,[2],3.03
same,log2 fold change of degron read counts,[3],2.5
same,log2 fold change of degron read counts,compound: thalidomide,3
"FICEICGASFTQKGNLLRHIKL [46F_47I_49E_50I_52G_53A_54S_55F_67L_, Q9UKT9]",log2 fold change of degron read counts,[1],0.541
same,log2 fold change of degron read counts,[2],2.73
same,log2 fold change of degron read counts,[3],2.39
same,log2 fold change of degron read counts,compound: thalidomide,2.95
"FWCEICGASFTQKGNLLRHIKL [46F_47W_49E_50I_52G_53A_54S_55F_67L_, Q9UKT9]",log2 fold change of degron read counts,[1],3.83
same,log2 fold change of degron read counts,[2],3.81
same,log2 fold change of degron read counts,[3],2.56
same,log2 fold change of degron read counts,compound: thalidomide,1.42
"FLCEICGASFTQKGNLLRHIKL [46F_47L_49E_50I_52G_53A_54S_55F_67L_, Q9UKT9]",log2 fold change of degron read counts,[1],1.8
same,log2 fold change of degron read counts,[2],-0.0236
same,log2 fold change of degron read counts,[3],1.14
same,log2 fold change of degron read counts,compound: thalidomide,1.42
"FFCEICGHSFTQKGNLLRHIKL [46F_47F_49E_50I_52G_53H_54S_55F_67L_, Q9UKT9]",log2 fold change of degron read counts,[1],-2.6
same,log2 fold change of degron read counts,[2],-2.19
same,log2 fold change of degron read counts,[3],-2.73
same,log2 fold change of degron read counts,compound: thalidomide,-2.65
"FVCEICGASFTQKGNLLRHIKL [46F_47V_49E_50I_52G_53A_54S_55F_67L_, Q9UKT9]",log2 fold change of degron read counts,[1],1.36
same,log2 fold change of degron read counts,[2],2.28
same,log2 fold change of degron read counts,[3],1.92
same,log2 fold change of degron read counts,compound: thalidomide,3
"FECNQCGAGFTQKGNLLRHIKL [46F_47E_49N_50Q_52G_53A_54G_55F_67L_, Q9UKT9]",log2 fold change of degron read counts,[1],-2.2
same,log2 fold change of degron read counts,[2],-2.79
same,log2 fold change of degron read counts,[3],-2.43
same,log2 fold change of degron read counts,compound: thalidomide,-2.17
"LLCNQCGFQCTQKGNLLRHIKL [46L_47L_49N_50Q_52G_53F_54Q_55C_67L_, Q9UKT9]",log2 fold change of degron read counts,[1],-2.02
same,log2 fold change of degron read counts,[2],-1.96
same,log2 fold change of degron read counts,[3],-2.15
same,log2 fold change of degron read counts,compound: thalidomide,-1.68
"FQCNVCGAYFTQKGNLLRHIKL [46F_47Q_49N_50V_52G_53A_54Y_55F_67L_, Q9UKT9]",log2 fold change of degron read counts,[1],-2.25
same,log2 fold change of degron read counts,[2],-1.8
same,log2 fold change of degron read counts,[3],-0.854
same,log2 fold change of degron read counts,compound: thalidomide,1.41
"FICEICGHAFTQKGNLLRHIKL [46F_47I_49E_50I_52G_53H_54A_55F_67L_, Q9UKT9]",log2 fold change of degron read counts,[1],-3.32
same,log2 fold change of degron read counts,[2],-2.94
same,log2 fold change of degron read counts,[3],-2.31
same,log2 fold change of degron read counts,compound: thalidomide,-1.67
"FRCDQCGACFTQKGNLLRHIKL [46F_47R_49D_50Q_52G_53A_54C_55F_67L_, Q9UKT9]",log2 fold change of degron read counts,[1],-2.93
same,log2 fold change of degron read counts,[2],-3.5
same,log2 fold change of degron read counts,[3],-1.12
same,log2 fold change of degron read counts,compound: thalidomide,-2.52
"FHCEICGHSFTQKGNLLRHIKL [46F_47H_49E_50I_52G_53H_54S_55F_67L_, Q9UKT9]",log2 fold change of degron read counts,[1],-2.93
same,log2 fold change of degron read counts,[2],-3.88
same,log2 fold change of degron read counts,[3],-2.79
same,log2 fold change of degron read counts,compound: thalidomide,-3.22
"FTCNQCGHFFTQKGNLLRHIKL [46F_47T_49N_50Q_52G_53H_54F_55F_67L_, Q9UKT9]",log2 fold change of degron read counts,[1],-1.82
same,log2 fold change of degron read counts,[2],-2.32
same,log2 fold change of degron read counts,[3],-2.31
same,log2 fold change of degron read counts,compound: thalidomide,-2.01
"FICEICGRCFTQKGNLLRHIKL [46F_47I_49E_50I_52G_53R_54C_55F_67L_, Q9UKT9]",log2 fold change of degron read counts,[1],-2.73
same,log2 fold change of degron read counts,[2],-1.99
same,log2 fold change of degron read counts,[3],-0.856
same,log2 fold change of degron read counts,compound: thalidomide,-0.602
"FCCPVCGAHFTQKGNLLRHIKL [46F_47C_49P_50V_52G_53A_54H_55F_67L_, Q9UKT9]",log2 fold change of degron read counts,[1],1.59
same,log2 fold change of degron read counts,[2],0.752
same,log2 fold change of degron read counts,[3],1.65
same,log2 fold change of degron read counts,compound: thalidomide,0.961
"LRCNQCGFFCTQKGNLLRHIKL [46L_47R_49N_50Q_52G_53F_54F_55C_67L_, Q9UKT9]",log2 fold change of degron read counts,[1],-1.45
same,log2 fold change of degron read counts,[2],-1.65
same,log2 fold change of degron read counts,[3],-1.16
same,log2 fold change of degron read counts,compound: thalidomide,-0.846
"FYCEICGASFTQKGNLLRHIKL [46F_47Y_49E_50I_52G_53A_54S_55F_67L_, Q9UKT9]",log2 fold change of degron read counts,[1],3.72
same,log2 fold change of degron read counts,[2],3.7
same,log2 fold change of degron read counts,[3],2.91
same,log2 fold change of degron read counts,compound: thalidomide,1.64
"FSCEICGASFTQKGNLLRHIKL [46F_47S_49E_50I_52G_53A_54S_55F_67L_, Q9UKT9]",log2 fold change of degron read counts,[1],3.56
same,log2 fold change of degron read counts,[2],2.8
same,log2 fold change of degron read counts,[3],2.11
same,log2 fold change of degron read counts,compound: thalidomide,1.64
"FDCEICGASFTQKGNLLRHIKL [46F_47D_49E_50I_52G_53A_54S_55F_67L_, Q9UKT9]",log2 fold change of degron read counts,[1],3.18
same,log2 fold change of degron read counts,[2],0.784
same,log2 fold change of degron read counts,[3],0.437
same,log2 fold change of degron read counts,compound: thalidomide,1.24
"FGCEICGASFTQKGNLLRHIKL [46F_47G_49E_50I_52G_53A_54S_55F_67L_, Q9UKT9]",log2 fold change of degron read counts,[1],3.07
same,log2 fold change of degron read counts,[2],2.12
same,log2 fold change of degron read counts,[3],1.77
same,log2 fold change of degron read counts,compound: thalidomide,1.03
"FCCEICGASFTQKGNLLRHIKL [46F_47C_49E_50I_52G_53A_54S_55F_67L_, Q9UKT9]",log2 fold change of degron read counts,[1],3.35
same,log2 fold change of degron read counts,[2],2.7
same,log2 fold change of degron read counts,[3],2.35
same,log2 fold change of degron read counts,compound: thalidomide,2.35
"FHCEICGASFTQKGNLLRHIKL [46F_47H_49E_50I_52G_53A_54S_55F_67L_, Q9UKT9]",log2 fold change of degron read counts,[1],3.13
same,log2 fold change of degron read counts,[2],2.67
same,log2 fold change of degron read counts,[3],1.52
same,log2 fold change of degron read counts,compound: thalidomide,0.22
"FMCEICGASFTQKGNLLRHIKL [46F_47M_49E_50I_52G_53A_54S_55F_67L_, Q9UKT9]",log2 fold change of degron read counts,[1],1.61
same,log2 fold change of degron read counts,[2],1.94
same,log2 fold change of degron read counts,[3],2.9
same,log2 fold change of degron read counts,compound: thalidomide,2
"FKCEICGASFTQKGNLLRHIKL [46F_47K_49E_50I_52G_53A_54S_55F_67L_, Q9UKT9]",log2 fold change of degron read counts,[1],1.57
same,log2 fold change of degron read counts,[2],-0.809
same,log2 fold change of degron read counts,[3],-2.2
same,log2 fold change of degron read counts,compound: thalidomide,-0.268
"FQCEICGASFTQKGNLLRHIKL [46F_47Q_49E_50I_52G_53A_54S_55F_67L_, Q9UKT9]",log2 fold change of degron read counts,[1],2.5
same,log2 fold change of degron read counts,[2],2.8
same,log2 fold change of degron read counts,[3],2.23
same,log2 fold change of degron read counts,compound: thalidomide,3.75
